Several values for one entry are separate records, joined by “and”; a condition that tells them apart may be missing. Equal values may be shown once. Inconclusive results are not listed. Some compounds were tested as several samples or in several runs, with calls that do not always agree. Activity calls are given as the source filed them. Unless noted, calls come from the whole dose curve; as a rule, active = well fitted curve in the direction sought with a large enough effect; inconclusive = small, poorly fitted or top-dose-only effect, or another doubt; inactive = no such curve, though single readings can be large; an effect the other way counts as inactive or inconclusive.
System: not listed separately
Test: S16 Schwann cell PMP22 intronic element firefly luciferase assay (AID 624032);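 note: plate controls were DMSO for no effect and PTC124 positive control mean for full effect; nearly all actives have a fitted effect of over 30% in size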
Settings: S16 rat Schwann cells, PMP22 element FLuc, 24 h; series mostly up to 57.5 µM
Summary of the method: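 Luciferase reporter of PMP22 intronic-element expression in stably transfected S16 rat Schwann cells, read by ONE-Glo luminescence after 24 h compound exposure at 37 C. Activity scaled between DMSO (0%) and positive-control PTC124; concentration-effect curves quality-classified.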

Which Potency does the source give for `Oc1ccc(Cl)cc1` here?
The Potency was “inactive”.

For `CC(C)NC(C)C`, which Potency is on record?
Its Potency is “inactive”.

With `Nc1nc(N)nc(NC2CC2)n1` as the compound, how does the Potency read?
The Potency was “inactive”.

With `O=C1c2ccccc2C(=O)c2ccccc21` as the compound, how does the Potency read?
Its Potency is “inactive”.

With `CCC(C)(C)c1ccc(O)cc1` as the compound, how does the Potency read?
Its Potency is “inactive”.

For `CCOC(=O)CC(SP(=S)(OC)OC)C(=O)OCC` (configuration not stated), which Potency is on record?
Its Potency is “inactive”.

Which Potency does the source give for `CC(C)(C)c1ccc(O)cc1` here?
Its Potency is “inactive”.

System: not listed separately
Test: S16 Schwann cell PMP22 intronic element beta-lactamase assay (AID 624044; calls by dose curve;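 note: 0% = DMSO and -100% = potassium clavulanate positive control; nearly all actives have a fitted effect of over 15% in size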)
Settings: S16 rat Schwann cells, PMP22 element beta-lactamase FRET, 24 h; series mostly up to 38.3 µM
Summary of the method: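 Rat S16 Schwann cells with beta-Lac driven by a PMP22 intronic element, compound-treated 24 h at 37 °C. LiveBLAzer FRET B/G read: 460 nm normalized to potassium clavulanate vs DMSO; 535 nm FRET as viability; concentration-effect curves classified.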

Which outcome does the source give for `CC(C)=CC1C(C(=O)OCN2C(=O)C3=C(CCCC3)C2=O)C1(C)C` (configuration not stated) here?
The outcome was “inactive”.

For `COP(=S)(OC)Oc1ccc(SC)c(C)c1`, which outcome is on record?
Its outcome is “inactive”.

Which outcome does the source give for `NC(=O)c1cc([N+](=O)[O-])cc([N+](=O)[O-])c1` here?
Its outcome is “inactive”.

With `Clc1cccc(SC2CCNCC2)n1` as the compound, how does the outcome read?
Its outcome is “inactive”.

Molecular target: Glucagon-like peptide 1 receptor (Homo sapiens) (UniProt P43220)
Test: qHTS of GLP-1 Receptor Agonists: LOPAC Validation (AID 624148);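 note: luminescence from a luciferase reporter switched on by cAMP; 0% is about no effect; higher luminescence signal means agonism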
Settings: GLP-1R agonist cell assay; series mostly up to 46.1 µM
Summary of the method: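 Agonism scored as increased luciferase luminescence driven by cAMP in HEK293 clones carrying GLP-1R. Cells settled 12 hours, received compound for 4-6 hr at 37 deg C, 5% CO2, and were read after 12 min detection reagent at RT.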

Glucagon-like peptide 1 receptor (Homo sapiens), sequence (P43220 whole entry, looked up): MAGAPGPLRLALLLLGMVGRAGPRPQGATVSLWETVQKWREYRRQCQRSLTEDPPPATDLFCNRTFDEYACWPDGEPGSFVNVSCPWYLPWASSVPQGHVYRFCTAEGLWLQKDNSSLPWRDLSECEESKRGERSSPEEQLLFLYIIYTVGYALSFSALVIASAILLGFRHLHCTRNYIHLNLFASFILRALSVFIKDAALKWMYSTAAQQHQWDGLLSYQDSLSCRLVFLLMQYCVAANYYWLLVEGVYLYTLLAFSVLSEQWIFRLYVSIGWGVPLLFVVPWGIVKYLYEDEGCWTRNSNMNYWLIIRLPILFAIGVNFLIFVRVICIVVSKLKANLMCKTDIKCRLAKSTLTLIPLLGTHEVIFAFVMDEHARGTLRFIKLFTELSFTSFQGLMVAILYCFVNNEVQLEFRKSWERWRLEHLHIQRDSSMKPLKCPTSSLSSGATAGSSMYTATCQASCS

With `CCC1(c2ccc(N)cc2)CCC(=O)NC1=O` (configuration not stated) as the compound, how does the outcome read?
Its outcome is “inactive”.

For `O=C(O)CCCc1ccc(N(CCCl)CCCl)cc1`, which outcome is on record?
Its outcome is “inactive”.

For `CC(C)N(CCC(C(N)=O)(c1ccccc1)c1ccccn1)C(C)C` (configuration not stated), which outcome is on record?
Its outcome is “inactive”.

Which outcome does the source give for `CC(NC(C)(C)C)C(=O)c1cccc(Cl)c1` (configuration not stated) here?
Its outcome is “inactive”.

System: not listed separately
Test: HTS Assay for Allosteric Antagonists of the Human D2 Dopamine Receptor: Hit Validation in HTRF (AID 624455); note: potency is the fitted concentration of half-maximal effect;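 note: stable D1 dopamine receptor cell line scored for blocking the D1 response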
Settings: Cells stably expressing D1 dopamine receptor, inhibition mode; series mostly up to 46.1 µM
Summary of the method: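 Hits were examined in an HTRF assay using cells stably expressing the D1 dopamine receptor, scoring inhibition of the D1-mediated response. The preceding primary screen tracked calcium flux after an EC80 dopamine addition in force-coupled, inducible Hek293 Trex D2 cells.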

For `CCC1(c2ccc(N)cc2)CCC(=O)NC1=O` (configuration not stated), which Potency is on record?
Its Potency is “inactive”.

With `O=C(O)CCCc1ccc(N(CCCl)CCCl)cc1` as the compound, how does the Potency read?
Its Potency is “inactive”.

With `CC(C)C[C@H]1C(=O)N2CCC[C@H]2[C@]2(O)O[C@](NC(=O)[C@@H]3C=C4c5cccc6[nH]c(Br)c(c56)C[C@H]4N(C)C3)(C(C)C)C(=O)N12` as the compound, how does the Potency read?
The Potency was 3.26 µM (active).

With `CC(C)N(CCC(C(N)=O)(c1ccccc1)c1ccccn1)C(C)C` (configuration not stated) as the compound, how does the Potency read?
Its Potency is “inactive”.

With `CC(NC(C)(C)C)C(=O)c1cccc(Cl)c1` (configuration not stated) as the compound, how does the Potency read?
Its Potency is “inactive”.

System: not listed separately
Test: qHTS assay for small molecule agonists of the antioxidant response element (ARE) signaling pathway (AID 651741; active = well fitted activation curve with a large enough effect in the signal ratio; the % refers to the signal ratio; note: potency is the fitted concentration of half-maximal effect; for activation: % of control where 0% means no effect)
Settings: HepG2 ARE-bla reporter, beta-lactamase FRET ratio, 16 h; series mostly up to 96 µM
Summary of the method: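 Seeding 2,000 ARE-bla HepG2 cells per well preceded a 5 h incubation at 37 C/5% CO2 and a 16 h compound exposure at 37 C. Beta-lactamase reporter activity was then quantified by fluorescence after 2 h with LiveBLAzer B/G FRET substrate.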

With `CC(=O)N1CCN(c2ccc(OC[C@H]3CO[C@](Cn4ccnc4)(c4ccc(Cl)cc4Cl)O3)cc2)CC1` as the compound, how does the Potency read?
Its Potency is 30.6 µM (active).

Which Potency does the source give for `CC(C)NC(C)C` here?
Its Potency is “inactive”.

With `COP(=S)(OC)Oc1ccc(SC)c(C)c1` as the compound, how does the Potency read?
The Potency was “inactive”.

With `Nc1nc(N)nc(NC2CC2)n1` as the compound, how does the Potency read?
Its Potency is “inactive”.

For `[N-]=[N+]=CC(=O)OC[C@H](N)C(=O)O`, which Potency is on record?
Its Potency is “inactive”.

Which Potency does the source give for `COP(=S)(OC)Oc1cc(Cl)c(Cl)cc1Cl` here?
Its Potency is 24.3 µM (active).

With `CCCCCCCCCCCCCCCC(=O)OC(C)C` as the compound, how does the Potency read?
Its Potency is 54.5 µM (active).

For `COc1cc(OC)c(OC)cc1C=O`, which Potency is on record?
The Potency was “inactive”.

Which Potency does the source give for `O=C(O)c1cc(O)c(O)c(O)c1` here?
The Potency was 4.22 µM (active).

With `CCC(C)(C)c1ccc(O)cc1` as the compound, how does the Potency read?
The Potency was “inactive”.

Which Potency does the source give for `CCOC(=O)CC(SP(=S)(OC)OC)C(=O)OCC` (configuration not stated) here?
Its Potency is 48.6 µM (active).

For `Nc1ccccc1`, which Potency is on record?
Its Potency is “inactive”.

For `CC(C)(C)c1ccc(O)cc1`, which Potency is on record?
The Potency was “inactive”.

Which Potency does the source give for `CN1C[C@H](C(=O)N[C@]2(C)O[C@@]3(O)[C@@H]4CCCN4C(=O)[C@H](Cc4ccccc4)N3C2=O)C=C2c3cccc4[nH]cc(c34)C[C@H]21` here?
Its Potency is 37.6 µM (active).

Which Potency does the source give for `Oc1ccccc1` here?
The Potency was “inactive and 1000 µM (active)”.

System: not listed separately
Test: qHTS assay for small molecule activators of the p53 signaling pathway (AID 651743; active = well fitted activation curve with a large enough effect in the signal ratio, not every such curve was filed as active; the % refers to the signal ratio; note: potency is the fitted concentration of half-maximal effect; for activation: % of control where 0% means no effect)
Settings: HCT-116 p53RE-bla, beta-lactamase FRET ratio, 16 h; activation: stronger effect = higher value
Summary of the method: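 Screen for p53 pathway agonists uses stably transfected p53RE-bla HCT-116 cells, 4,000 per well, treated 16 h at 37 C with compounds in DMSO.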

With `Nc1ccccc1C(=O)O` as the compound, how does the activation read?
Its activation is -0.0398% (inactive).

For `Oc1ccc(Cl)cc1`, which activation is on record?
The activation was -2.59% (inactive).

With `CC(C)NC(C)C` as the compound, how does the activation read?
Its activation is -4.28% (inactive).

For `C[C@]12CCC(=O)C=C1CC[C@@H]1[C@@H]2CC[C@@]2(C)[C@H]1CC[C@]2(C)O`, which activation is on record?
Its activation is 5.56% (inactive).

Which activation does the source give for `COP(=S)(OC)Oc1ccc(SC)c(C)c1` here?
The activation was -1.52% (inactive) and -0.273% (inactive).

For `Nc1nc(N)nc(NC2CC2)n1`, which activation is on record?
Its activation is -0.84% (inactive).

For `CC1(C)C(C=C(Cl)Cl)C1C(=O)OC(C#N)c1cccc(Oc2ccccc2)c1` (configuration not stated), which activation is on record?
Its activation is -1.45% (inactive).

For `O=C(O)CCCc1ccc(N(CCCl)CCCl)cc1`, which Potency is on record?
The Potency was 22.4 µM (active) and 35.5 µM (active).

Which activation does the source give for `O=C1c2ccccc2C(=O)c2ccccc21` here?
The activation was 3.87% (inactive).

For `[N-]=[N+]=CC(=O)OC[C@H](N)C(=O)O`, which activation is on record?
The activation was -0.27% (inactive).

For `COP(=S)(OC)Oc1cc(Cl)c(Cl)cc1Cl`, which activation is on record?
The activation was -3.16% (inactive).

For `COc1cc(OC)c(OC)cc1C=O`, which activation is on record?
Its activation is -3.74% (inactive).

Which activation does the source give for `CCC(C)(C)c1ccc(O)cc1` here?
Its activation is 0.115% (inactive) and -4.79% (inactive).

Which activation does the source give for `CCOC(=O)CC(SP(=S)(OC)OC)C(=O)OCC` (configuration not stated) here?
The activation was -1.29% (inactive) and 0.916% (inactive) and -0.523% (inactive).

With `C[C@]1(O)CC[C@H]2[C@@H]3CCC4=CC(=O)CC[C@]4(C)[C@@]3(F)[C@@H](O)C[C@@]21C` as the compound, how does the activation read?
Its activation is -1.51% (inactive).

For `Nc1ccccc1`, which activation is on record?
The activation was 1.3% (inactive).

For `CC(C)(C)c1ccc(O)cc1`, which activation is on record?
Its activation is -2.47% (inactive).

Which activation does the source give for `CN1C[C@H](C(=O)N[C@]2(C)O[C@@]3(O)[C@@H]4CCCN4C(=O)[C@H](Cc4ccccc4)N3C2=O)C=C2c3cccc4[nH]cc(c34)C[C@H]21` here?
The activation was -2.39% (inactive) and -2.48% (inactive).

System: not listed separately
Test: qHTS assay for small molecule activators of the nuclear factor-kappa B (NF-kB) signaling pathway (AID 651749; active = well fitted activation curve with a large enough effect in the signal ratio; the % refers to the signal ratio; note: % of control where 0% means no effect)
Settings: NF-kB-bla ME-180 cells, beta-lactamase FRET ratio, 16 h; stronger effect = higher value
Summary of the method: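 Stably transfected ME-180 line; NF-kB response element upstream of beta-lactamase. Treatment: compound or DMSO, 16 hr. Detection: fluorescent FRET substrate.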

With `Nc1ccccc1C(=O)O` as the compound, how does the activation read?
The activation was 1.57% (inactive).

With `Oc1ccc(Cl)cc1` as the compound, how does the activation read?
Its activation is -0.964% (inactive).

With `CC(C)NC(C)C` as the compound, how does the activation read?
The activation was -1.54% (inactive).

With `COP(=S)(OC)Oc1ccc(SC)c(C)c1` as the compound, how does the activation read?
The activation was -0.287% (inactive) and 1.27% (inactive).

With `Nc1nc(N)nc(NC2CC2)n1` as the compound, how does the activation read?
The activation was -2.39% (inactive).

With `CC1(C)C(C=C(Cl)Cl)C1C(=O)OC(C#N)c1cccc(Oc2ccccc2)c1` (configuration not stated) as the compound, how does the activation read?
Its activation is 1.83% (inactive).

With `O=C(O)CCCc1ccc(N(CCCl)CCCl)cc1` as the compound, how does the activation read?
The activation was 0.602% (inactive) and -1.35% (inactive).

Which activation does the source give for `O=C1c2ccccc2C(=O)c2ccccc21` here?
Its activation is -2.5% (inactive).

For `[N-]=[N+]=CC(=O)OC[C@H](N)C(=O)O`, which activation is on record?
The activation was -0.449% (inactive).

With `COP(=S)(OC)Oc1cc(Cl)c(Cl)cc1Cl` as the compound, how does the activation read?
Its activation is -1.3% (inactive).

With `COc1cc(OC)c(OC)cc1C=O` as the compound, how does the activation read?
Its activation is 2% (inactive).

With `CCC(C)(C)c1ccc(O)cc1` as the compound, how does the activation read?
Its activation is -2.14% (inactive) and 1.1% (inactive).

With `CCOC(=O)CC(SP(=S)(OC)OC)C(=O)OCC` (configuration not stated) as the compound, how does the activation read?
Its activation is -3.4% (inactive) and -2.42% (inactive).

Which activation does the source give for `C[C@]1(O)CC[C@H]2[C@@H]3CCC4=CC(=O)CC[C@]4(C)[C@@]3(F)[C@@H](O)C[C@@]21C` here?
Its activation is -0.7% (inactive).
